Results: PubChem BioAssay
The source made the active and inactive calls.

Key:
[1] = system: Human papillomavirus type 1a protein E7 (residues 44-93); assay: small molecules binding HPV E7 44-93 – biochemical, small-molecule microarray, residues 44-93, 635 nm fluorescence, primary screen (AID 1108); conditions: fluorescence 635 nm, higher = more signal;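 note: E7 fragment applied at 1 µg/mL in TBST for 1 h at 4 C; score combines spot fluorescence with its signal to noise ratio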
[2] = hepatitis C replication reporter changes, two-sided – Huh7 cells, luciferase reporter, HCV replication inhibitor project, primary screen (AID 1109); conditions: Huh7 HCV replicon luciferase reporter, 48 h; higher = more signal;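 note: huh7 hepatoma cells harbouring a luciferase neomycin HCV replicon reporter; luciferase luminescence as measure of HCV replicon replication; test concentration not given here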
[3] = target: Left-right determination factor 2 (Homo sapiens) (UniProt O00292); assay: small molecules binding LEFTY2 protein – biochemical, small-molecule microarray, 635 nm fluorescence scan, primary screen (AID 1110); conditions: higher = more signal
[4] = target: Calmodulin-1 (Homo sapiens) (UniProt P0DP23); assay: small molecules binding calmodulin-1 with EGTA – biochemical, small-molecule microarray, Cy5-labelled CALM1, profiling panel (AID 1111); conditions: Cy5-CALM1 binding fluorescence, higher = more signal;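 note: labelled calmodulin applied in Tris saline Tween buffer holding calcium plus EGTA and DTT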
[5] = target: Calmodulin-1 (Homo sapiens) (UniProt P0DP23); assay: small molecules binding Ca-loaded calmodulin-1 – biochemical, small-molecule microarray, Cy5-labelled CALM1, plus calcium, artefact control for SMM control-protein annotation, profiling panel (AID 1112); conditions: Cy5-CALM1 binding fluorescence, higher = more signal;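 note: score merges spot fluorescence with signal to noise from triplicate slides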
[6] = probe aWnt5a binding to arrayed compounds – biochemical, biotinylated probe, 635/667 nm fluorescence, primary screen (AID 1113); conditions: small-molecule microarray, higher = more signal;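 note: score merges 667 nm fluorescence intensity with signal-to-noise per printed feature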
[7] = probe aShh binding to arrayed compounds – biochemical, biotinylated probe, 635/667 nm fluorescence, primary screen (AID 1114); conditions: small-molecule microarray, higher = more signal;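 note: probe is biotin-labelled aShh protein from a stem cell growth factor screen; measures binding of labelled protein to compounds printed on the slide; score merges feature fluorescence at 667 nm with signal-to-noise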
[8] = probe aNog binding to arrayed compounds – biochemical, biotinylated probe, 635/667 nm fluorescence, primary screen (AID 1115); conditions: small-molecule microarray, higher = more signal;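 note: probe is biotinylated aNog protein used at 0.15 µg/mL for 1 h at 4 C; z-score combines 667 nm fluorescence of each spot with its signal to noise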
[9] = target: Torsin-1A-interacting protein 1 (Homo sapiens) (UniProt Q5JTV8); assay: compound microarray binding of lysate hLAP1 – cell lysate, small-molecule microarray, COS7 lysate, 635/667 nm fluorescence, primary screen (AID 1116); conditions: 635 nm fluorescence, higher = more signal
[10] = target: Alpha-bungarotoxin (Bungarus multicinctus) (UniProt P60615); assay: compounds binding labelled alpha-BTX control protein – biochemical, small-molecule microarray, Alexa647 label, 635/667 nm fluorescence, artefact control for SMM control protein annotation, profiling panel (AID 1117); conditions: alpha-BTX-A647 binding fluorescence, higher = more signal
Albumin (Bos taurus) = Albumin (Bos taurus) (UniProt P02769); assay: compounds binding labelled BSA control protein – biochemical, small-molecule microarray, Alexa647 label, 635/667 nm fluorescence, artefact control for SMM control protein annotation, profiling panel (AID 1118); conditions: BSA-A647 binding, fluorescence 635 nm, higher = more signal;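 note: score merges 667 nm emission intensity and signal-to-noise per printed compound spot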
[11] = probe aXIP binding to arrayed compounds – biochemical, NeuroSMM set, 635/667 nm fluorescence, primary screen (AID 1119); conditions: small-molecule microarray, higher = more signal, called active from +8 up or from −8 down;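 note: probe is the protein aXip251-270 applied at 1 µg/mL to compound-printed slides; binding of probe to printed compounds measured as 667 nm fluorescence plus signal to noise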
[12] = probe aNOTCH3 binding on compound microarray – biochemical, small-molecule microarray, 635/667 nm fluorescence, primary screen (AID 1120); conditions: higher = more signal;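 note: probe is a biotin-tagged antibody raised against NOTCH3 rather than NOTCH3 protein; score merges spot fluorescence near 667 nm with spot signal to noise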
[13] = probe aNOTCH2 binding on compound microarray – biochemical, small-molecule microarray, 635/667 nm fluorescence, primary screen (AID 1121); conditions: higher = more signal;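 note: score merges feature fluorescence read at 667 nm with its signal to noise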
[14] = target: Carbonic anhydrase 2 (Homo sapiens) (UniProt P00918); assay: compounds binding carbonic anhydrase 2 – biochemical, small-molecule microarray, Alexa647-labelled CAII, profiling panel (AID 1122); conditions: CAII-A647 binding fluorescence, higher = more signal
[15] = COS7 lysate on small-molecule microarray, probe aHis, 635 nm (AID 1123); conditions: COS7 cell lysate, fluorescence, higher = more signal;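 note: z-score combines 667nm fluorescence intensity with signal-to-noise per printed compound spot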
[16] = probe aLAP1 signal on lysate-treated microarray – cell lysate, small-molecule microarray, COS7 lysate, primary screen (AID 1124); conditions: probe aLAP1, fluorescence, higher = more signal;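 note: lysate comes from COS7 cells expressing LAP1 and is applied at 0.3 µg/mL; score merges spot fluorescence near 667 nm with signal-to-noise over triplicate slides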
Sam68 (KHDRBS1) = assay: compounds binding KHDRBS1 protein – biochemical, small-molecule microarray, 635 nm fluorescence, primary screen (AID 1125); conditions: higher = more signal;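 note: score merges 667 nm channel intensity with signal to noise over triplicate slides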
[17] = system: Chordin-like protein 2 (CHRDL2); assay: compounds binding chordin-like 2 – biochemical, small-molecule microarray, 635 nm fluorescence, primary screen (AID 1126); conditions: fluorescence 635 nm, higher = more signal;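 note: printed compound slides probed with Chrdl2 protein at 4 µg/mL for 1 h at 4 C; score merges 667 nm emission intensity with signal to noise over three replicate slides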
[18] = target: Concanavalin-A (Canavalia ensiformis) (UniProt P02866); assay: compounds binding concanavalin A lectin – biochemical, small-molecule microarray, Alexa647 label, 635 nm, artefact control for SMM control protein annotation, primary screen (AID 1127); conditions: ConA-A647 binding fluorescence, higher = more signal;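 note: z combines 667 nm emission intensity with signal-to-noise across three replicate slides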
Chain of Concanavalin-A (Canavalia ensiformis) (P02866 whole entry, looked up): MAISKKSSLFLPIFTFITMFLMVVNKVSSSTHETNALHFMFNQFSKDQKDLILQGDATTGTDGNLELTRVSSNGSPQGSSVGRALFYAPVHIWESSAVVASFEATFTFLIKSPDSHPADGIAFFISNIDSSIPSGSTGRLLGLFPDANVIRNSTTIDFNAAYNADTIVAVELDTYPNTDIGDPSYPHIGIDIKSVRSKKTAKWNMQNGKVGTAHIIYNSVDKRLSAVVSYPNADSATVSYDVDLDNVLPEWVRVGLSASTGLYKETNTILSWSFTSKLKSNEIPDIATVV

Chain of Torsin-1A-interacting protein 1 (Homo sapiens) (Q5JTV8 whole entry, looked up): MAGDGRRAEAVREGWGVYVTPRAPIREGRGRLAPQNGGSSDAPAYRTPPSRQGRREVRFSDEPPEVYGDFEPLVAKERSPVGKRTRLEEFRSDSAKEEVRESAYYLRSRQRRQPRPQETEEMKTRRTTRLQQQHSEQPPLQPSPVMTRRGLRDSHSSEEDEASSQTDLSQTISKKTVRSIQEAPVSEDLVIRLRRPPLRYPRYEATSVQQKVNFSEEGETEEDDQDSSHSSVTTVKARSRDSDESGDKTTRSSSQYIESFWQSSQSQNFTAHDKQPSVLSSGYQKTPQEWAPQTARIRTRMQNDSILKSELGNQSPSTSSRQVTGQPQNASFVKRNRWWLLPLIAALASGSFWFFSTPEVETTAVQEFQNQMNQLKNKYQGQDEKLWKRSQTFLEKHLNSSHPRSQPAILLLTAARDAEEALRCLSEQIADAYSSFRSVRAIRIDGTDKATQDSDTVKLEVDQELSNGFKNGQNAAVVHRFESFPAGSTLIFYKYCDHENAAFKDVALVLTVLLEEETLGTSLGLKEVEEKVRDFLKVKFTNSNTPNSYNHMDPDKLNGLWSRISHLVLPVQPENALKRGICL
Chain of Albumin (Bos taurus) (P02769 whole entry, looked up): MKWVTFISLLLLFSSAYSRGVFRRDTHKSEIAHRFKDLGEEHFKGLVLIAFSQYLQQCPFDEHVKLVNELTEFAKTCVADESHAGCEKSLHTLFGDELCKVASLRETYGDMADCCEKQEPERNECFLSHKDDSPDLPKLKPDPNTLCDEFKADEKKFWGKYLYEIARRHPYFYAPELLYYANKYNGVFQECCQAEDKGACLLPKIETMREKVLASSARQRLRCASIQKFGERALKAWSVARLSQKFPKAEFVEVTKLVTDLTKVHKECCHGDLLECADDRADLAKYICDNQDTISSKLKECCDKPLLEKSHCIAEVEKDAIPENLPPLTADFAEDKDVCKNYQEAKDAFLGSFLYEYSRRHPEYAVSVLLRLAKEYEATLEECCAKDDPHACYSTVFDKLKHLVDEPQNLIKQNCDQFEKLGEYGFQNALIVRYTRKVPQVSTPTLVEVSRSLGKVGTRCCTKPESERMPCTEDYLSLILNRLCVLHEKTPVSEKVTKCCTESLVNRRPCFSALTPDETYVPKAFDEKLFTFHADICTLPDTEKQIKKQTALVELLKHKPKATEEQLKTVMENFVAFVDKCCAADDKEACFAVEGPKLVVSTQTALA
Chain of Alpha-bungarotoxin (Bungarus multicinctus) (P60615 whole entry, looked up): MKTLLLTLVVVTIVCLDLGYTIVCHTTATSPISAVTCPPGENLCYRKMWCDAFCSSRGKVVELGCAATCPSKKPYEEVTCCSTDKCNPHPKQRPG
Chain of Left-right determination factor 2 (Homo sapiens) (O00292 whole entry, looked up): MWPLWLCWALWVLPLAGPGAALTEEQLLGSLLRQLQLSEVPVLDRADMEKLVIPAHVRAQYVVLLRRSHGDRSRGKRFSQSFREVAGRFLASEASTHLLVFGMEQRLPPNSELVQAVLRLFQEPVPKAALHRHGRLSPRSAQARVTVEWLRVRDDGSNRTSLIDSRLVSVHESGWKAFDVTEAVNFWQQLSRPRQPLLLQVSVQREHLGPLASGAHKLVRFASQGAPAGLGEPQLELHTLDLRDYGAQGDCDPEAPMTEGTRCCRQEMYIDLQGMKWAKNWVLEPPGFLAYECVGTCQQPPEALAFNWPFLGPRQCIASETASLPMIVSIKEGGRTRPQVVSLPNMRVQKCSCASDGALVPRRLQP

Compound	composite z-score [1]	z-score [2]	composite z-score [3]	composite z-score [4]	composite z-score [5]	composite z-score [6]	composite z-score [7]	composite z-score [8]	composite z-score [9]	composite z-score [10]	composite z-score (Albumin (Bos taurus))	composite Z-score [11]	composite z-score [12]	composite z-score [13]	composite z-score [14]	composite z-score [15]	composite z-score [16]	composite z-score (Sam68 (KHDRBS1))	composite z-score [17]	composite z-score [18]
C=CCN1C(=O)[C@]2(O[C@H](CCO)[C@@H]([Si](C)(C)c3ccc(OC)cc3)[C@@H]2C)c2cc(N3C(=O)c4ccccc4Oc4ccccc43)ccc21	1.3	-5.05	0.28	1.2	0.323	-0.0203	-0.0709	-0.158	-0.0465	0.378	0.493	-0.0467 (inactive)	-0.0328	-0.125	0.467	0.506	0.199	1.11	-0.175	0.91
COC(=O)[C@@]1(Cc2ccccc2)[C@H]2c3cc(C(=O)N(C)C)n(Cc4ccc(Cl)c(C(F)(F)F)c4)c3C[C@H]2CN1C(=O)c1ccccc1	1.37	-2.61	0.533	1.49	1.06	0.315	1.24	1.91	0.636	0.995	0.811	-0.215 (inactive)	0.745	0.445	0.668	1.9	0.402	1.2	-0.123	0.95
C=CCOC(=O)[C@@H]1[C@H]2C(=O)O[C@H](c3ccccc3)[C@H](c3ccccc3)N2[C@H](c2ccc(OCCOC(=O)[C@@H]3C[C@@H]4C(=O)N[C@@H](CC(C)C)C(=O)N4[C@@H]3c3ccc(O)cc3)cc2)[C@@]12C(=O)Nc1ccc(I)cc12	1.39	-0.432	1.26	0.751	0.289	-0.263	-0.0793	1.12	-0.107	1.44	-0.766	0.207 (inactive)	1.3	0.443	0.536	1.37	0.166	1.28	1.1	1.17
COCCOC(=O)N1C(=O)[C@@]2(c3cc(C#CCCO)ccc31)[C@H](C(=O)N1CCN(c3ncccn3)CC1)[C@H]1C(=O)O[C@H](c3ccccc3)[C@H](c3ccccc3)N1[C@@H]2c1ccc(OCCO)cc1	1.46	-1.21	0.6	1.26	0.0318	0.0633	0.0469	0.234	0.867	1.95	0.788	-0.265 (inactive)	0.199	-0.0817	0.621	2.13	0.419	1.29	0.372	1.12
COc1cc2c(cc1O)C(C)N(Cc1sc3ccccc3c1Cl)CC2 (stereo not given)	-1.91	-0.728	-1.41	1.23	0.869	-0.117	0.075	0.426	-0.216	0.201	1.01	-0.768 (inactive)	-0.014	-0.0158	0.937	0.477	-0.181	-1.44	-1.9	-1.53
